Reference: the supplement of paper PMC12494721
Structures can show the parent of a compound that is named as a salt.

Key:
Conditions in all cases: incubation time: 27 h, anaerobic, 37 °C;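 for the amine columns active = adjusted P below 0.05 in both replicates with a change the same way and a mean fold change under 0.8 or over 1.25; inactive = the rest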
[1] = test system: Clostridium sporogenes DSM 1664; experiment: growth (OD595) fold change vs plate DMSO controls (fold change (ratio)); higher = more growth
Summary of the method: (§1)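 The reported measure is growth: the fold change against the median of DMSO controls on the plate. Absorbance at 595 nm from anaerobic 96-well mGAM cultures grown for 27 h at 37 °C was blank-subtracted, corrected for background with 20 µM compound solutions in water, and converted to OD with a calibration factor of 5. Fold changes above 1.5 appear as NA, and values are the mean of 2 biological replicates.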

Escherichia coli IAI1 [2] = experiment: as above
Summary of the method: as §1

[3] = test system: Klebsiella aerogenes DSM 30053; experiment: as above
Summary of the method: as §1

[4] = test system: Ruminococcus gnavus DSM 108212; experiment: as above
Summary of the method: as §1

[5] = test system: Klebsiella aerogenes DSM 30053; experiment: fold change of Histamine concentration vs plate DMSO controls (fold change (ratio)); higher = more amine produced, active = hit call of the paper (significant change in both replicates, either direction)
Summary of the method: (§2)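 Each value is the fold change relative to DMSO-only wells on the same plate. Four gut bacterial strains were grown anaerobically in mGAM at 37 °C for 27 h in 80 µL wells, starting at OD 0.1 before a 1:1 dilution, with compounds at 20 µM final (sweeteners 50 µM). Whole cultures were extracted with cold acetonitrile/methanol containing 0.1% formic acid, centrifuged, and amines were quantified by LC–triple-quadrupole MS (dynamic MRM) against external calibration curves with within-batch drift correction. Values are means of 2 biological replicates.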

[6] = test system: Clostridium sporogenes DSM 1664; experiment: fold change of Tryptamine concentration vs plate DMSO controls (fold change (ratio)); higher = more amine produced, active = hit call of the paper (significant change in both replicates, either direction)
Summary of the method: as §2

[7] = test system: Ruminococcus gnavus DSM 108212; experiment: as above
Summary of the method: as §2

Escherichia coli IAI1 [8] = experiment: fold change of Putrescine concentration vs plate DMSO controls (fold change (ratio)); higher = more amine produced, active = hit call of the paper (significant change in both replicates, either direction)
Summary of the method: as §2

[9] = test system: Klebsiella aerogenes DSM 30053; experiment: as above
Summary of the method: as §2

Escherichia coli IAI1 [10] = experiment: fold change of Cadaverine concentration vs plate DMSO controls (fold change (ratio)); higher = more amine produced, active = hit call of the paper (significant change in both replicates, either direction)
Summary of the method: as §2

[11] = test system: Klebsiella aerogenes DSM 30053; experiment: as above
Summary of the method: as §2

[12] = test system: Ruminococcus gnavus DSM 108212; experiment: fold change of 2-Phenylethylamine concentration vs plate DMSO controls (fold change (ratio)); higher = more amine produced, active = hit call of the paper (significant change in both replicates, either direction)
Summary of the method: as §2

| SMILES | growth [1] | growth (Escherichia coli IAI1 [2]) | growth [3] | growth [4] | fold change of Histamine concentration [5] | fold change of Tryptamine concentration [6] | fold change of Tryptamine concentration [7] | fold change of Putrescine concentration (Escherichia coli IAI1 [8]) | fold change of Putrescine concentration [9] | fold change of Cadaverine concentration (Escherichia coli IAI1 [10]) | fold change of Cadaverine concentration [11] | fold change of 2-Phenylethylamine concentration [12] |
| --- | --- | --- | --- | --- | --- | --- | --- | --- | --- | --- | --- | --- |
| CN(C)CCN(Cc1cccs1)c1ccccn1 [Methapyrilene hydrochloride] (20 µM) | 1.04 | 1 | 1 | 1.2 | 0.994 (inactive) | 1.02 (inactive) | 1.05 (inactive) | 0.892 (inactive) | 0.993 (inactive) | 1.18 (inactive) | 0.985 (inactive) | 1.08 (inactive) |
| CC(C)(C)C(=O)OCOC(=O)[C@@H]1N2C(=O)[C@@H](/N=C/N3CCCCCC3)[C@H]2SC1(C)C [Pivmecillinam hydrochloride] (20 µM) | 0.954 | 1.01 | 0.909 | 1.2 | 0.597 (active) | 1.01 (inactive) | 1.03 (inactive) | 1.02 (inactive) | 0.954 (inactive) | 1.46 (active) | 1.01 (inactive) | 1.03 (inactive) |
| O=C(O)CCCC[C@@H]1SC[C@@H]2NC(=O)N[C@@H]21 [Biotin] (20 µM) | 1.02 | 0.975 | 0.981 | 1.12 | 1.02 (inactive) | 0.954 (inactive) | 1.03 (inactive) | 0.982 (inactive) | 1.02 (inactive) | 1.01 (inactive) | 0.997 (inactive) | 1.06 (inactive) |
| CC(=O)CC(c1ccccc1)c1c(O)c2ccccc2oc1=O (stereo unspecified) [Warfarin] (20 µM) | 1.08 | 1.21 | 0.97 | 1.12 | 1 (inactive) | 1.05 (inactive) | 0.84 (inactive) | 1.22 (inactive) | 0.989 (inactive) | 0.958 (inactive) | 0.984 (inactive) | 0.758 (inactive) |
| CC1=C(C(=O)O)N2C(=O)[C@@H](NC(=O)[C@H](N)c3ccc(O)cc3)[C@H]2SC1 [Cefadroxil] (20 µM) | 0.898 | 1.03 | 1 | 1.08 | 1.08 (inactive) | 0.974 (inactive) | 1 (inactive) | 1.03 (inactive) | 1.01 (inactive) | 1.02 (inactive) | 0.996 (inactive) | 1.03 (inactive) |
| Cn1c([N+](=O)[O-])cnc1COC(N)=O [Ronidazole] (20 µM) | 0.00699 | 1.05 | 0.963 | 0.0625 | 0.617 (active) | 0.0193 (active) | 0.0355 (active) | 0.99 (inactive) | 0.97 (inactive) | 1.17 (inactive) | 1.03 (inactive) | 0.0387 (active) |
| CN(C)CCOC(=O)C(c1ccccc1)C1(O)CCCC1 (stereo unspecified) [Cyclopentolate hydrochloride] (20 µM) | 0.823 | 1.04 | 1.04 | 0.93 | 0.982 (inactive) | 1.01 (inactive) | 1.02 (inactive) | 1.04 (inactive) | 0.987 (inactive) | 0.977 (inactive) | 0.99 (inactive) | 1.05 (inactive) |
| O=C1NCCN1c1ncc([N+](=O)[O-])s1 [Niridazole] (20 µM) | 0.0129 | 1.09 | 0.756 | 0.0406 | 1.11 (inactive) | 0.0363 (active) | 0.0455 (active) | 1.44 (inactive) | 1.03 (inactive) | 1.97 (active) | 1.02 (inactive) | 0.0533 (active) |
| CC(C)(C)CC(C)(C)c1ccc(O)c(Cc2ccc(Cl)cc2Cl)c1 [Clofoctol] (20 µM) | 0.000434 | 0.973 | 1.01 | 0.559 | 1.01 (inactive) | 0.0134 (active) | 0.143 (active) | 0.999 (inactive) | 1.01 (inactive) | 1.01 (inactive) | 1.01 (inactive) | 0.132 (active) |
| O=C(O)Cc1ccccc1Oc1ccc(Cl)cc1Cl [Fenclofenac] (20 µM) | 0.896 | 1.02 | 0.998 | 1 | 1.01 (inactive) | 0.984 (inactive) | 1.02 (inactive) | 1.02 (inactive) | 1.01 (inactive) | 0.999 (inactive) | 1.01 (inactive) | 1.07 (inactive) |
| CCn1cc(C(=O)O)c(=O)c2cnc(N3CCCC3)nc21 [Piromidic acid] (20 µM) | 1.09 | 1.01 | 1 | 0.973 | 0.944 (inactive) | 1.02 (inactive) | 1.06 (inactive) | 0.913 (inactive) | 1.02 (inactive) | 1.06 (inactive) | 0.999 (inactive) | 1.09 (inactive) |
| CC/C(=C(/CC)c1ccc(O)cc1)c1ccc(O)cc1 [Diethylstilbestrol] (20 µM) | 0.583 | 0.984 | 1 | 0.991 | 1.03 (inactive) | 0.432 (active) | 0.88 (inactive) | 1 (inactive) | 1.01 (inactive) | 1.02 (inactive) | 0.993 (inactive) | 0.865 (inactive) |
| NC[C@H]1O[C@H](O[C@H]2[C@H](O)[C@@H](O[C@H]3O[C@H](CO)[C@@H](O)[C@H](N)[C@H]3O)[C@H](N)C[C@@H]2N)[C@H](N)C[C@@H]1O [Tobramycin] (20 µM) | 1.09 | 0.95 | 0.772 | 0.73 | 0.65 (active) | 1.13 (inactive) | 0.946 (inactive) | 0.911 (inactive) | 0.922 (inactive) | 0.889 (inactive) | 0.978 (inactive) | 0.941 (inactive) |
